Assay results as given in PubChem BioAssay (NCATS).
Unmarked numbers belong to inactive results. Activity calls are given as the source filed them. Calls come from the whole dose curve; as a rule, active = well fitted inhibition curve with a large enough effect; inconclusive = small, poorly fitted or top-dose-only effect; inactive = no such curve, though single readings can be large or run the other way. Where a SMILES comes first, the peptide text is derived from it. Bridges are numbered along the chain shown (N, C = ends). [ ]: non-standard residue; d: D form. hArg = N=C(N)NCCCC[C@H](N)C(=O)O; Mpa = O=C(O)CCS

Test: qHTS assay for measurement of the activity of small molecule inhibitors on Zika virus induced Caspase-3 activity in human astrocytoma cells (AID 1224859);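 note: plate controls were ZIKV-infected untreated cells for no effect and uninfected cells for full effect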
Details: SNB-19 ZIKV-induced caspase-3/7, luminescence, 6 h; series mostly up to 45.7 µM
From the text: National Center for Advancing Translational Sciences [NCATS]
Johns Hopkins University School of Medicine
Increase in the Caspase-3 activity indicates an activation of apoptosis cell death pathway caused by Zika virus infection in certain types of neuronal cells including human neural progenitor cells (hNPCs), astrocytes, and astrocytoma cell line (SNB-19). This cell-based caspase-3 activity assay measures the increased caspase-3 activity in the astrocytoma cell line (SNB-19) after a 6-hour Zika virus infection with a luminescence readout. A decrease in the luminescence signal in this assay by small molecule treatment indicates an inhibitory effect of that small molecule on the Zika virus induced caspase-3 activity that may correlate with its effect on reduction of Zika virus caused cell death.
The medium for SNB-19 cells is composed of RPMI 1640 (ATCC, Cat.# 30-2001), 10% fetal bovine serum (FBS) (GE healthcare Life Sciences, Cat.# SH30071.03), and 1% Pen/Strep (Gibco, Cat.# 15140-122). A Caspase-Glo 3/7 assay kit (catalog number G8092; Promega, Madison, WI) was used to detect caspase-3 activity induced by Zika virus infection in human cells. The reagent mixture was reconstituted as described in the protocol from the manufacturer. Polystyrene tissue culture treated and PDL coated white plates were obtained from Greiner Bio-One (Monroe, NC). Cells were seeded in 384- or 1536-well assay plates and cultured at 37 C with 5% CO2 for 16 to 20 hours. The typical cell seeding density in the 1536-well plate assay is 250 cells/well in 3ul medium for SNB-19 cells in tissue culture treated plates. Compounds were added to cells and incubated for one hour before addition of ZIKV solution to cells (2 FFU/cell). After incubation at 37 C with 5% CO2 for 6 hours, the reagent mixture of Caspase-Glo 3/7 assay kit was added to each well, followed by incubation at room temperature for 30 minutes. The luminescence intensity of the assay plates was measured using a ViewLux plate reader (PerkinElmer). Data were normalized by using the cell-containing wells without ZIKV as a negative control (0% induction of caspase 3/7 activity) and wells containing ZIKV infected cells (Caspase-3 activity induced) as a positive control (100% induction of caspase 3 activity). The percentage inhibitions of the increased Caspase-3 activity by small molecule inhibitors were then calculated.
In the case of `C=CCNC(N)=S`, the outcome is reported as “inactive”. For `Cc1c(C)c2c(c(C)c1OC(=O)c1cccnc1)CC[C@@](C)(CCC[C@H](C)CCC[C@H](C)CCCC(C)C)O2`, the outcome was “inactive”. Compound `CCCCCCCCCCOc1cc2c(=O)c(C(=O)OCC)c[nH]c2cc1OCC` has an activity change, negative = inhibition of -3.7% [at 4.53 µM]. In the case of `Cc1c(Cn2ccnc2)c2ccccc2n1CCC(=O)O`, the outcome is reported as “inactive”. For `O=C(O)COC(=O)Cc1ccccc1Nc1c(Cl)cccc1Cl`, the outcome was “inactive”. With `Cc1ccccc1N=Nc1ccc(N=Nc2c(O)ccc3ccccc23)c(C)c1` the outcome was “inactive”. In the case of `NS(=O)(=O)c1ccc(NC(=O)CCC(=O)O)cc1`, the outcome is reported as “inactive”. For `C[C@]1(Cn2ccnn2)[C@H](C(=O)O)N2C(=O)C[C@H]2S1(=O)=O`, the outcome was “inactive”. In the case of `CCOc1cc(NC(C)=O)ccc1C(=O)OC`, the outcome is reported as “inactive”. For `CCCNC(C)(C)COC(=O)c1ccccc1`, the outcome was “inactive”. In the case of `Cc1cccc(C(=O)O)c1O`, the outcome is reported as “inactive”. In the case of `NNC(=O)CP(=O)(c1ccccc1)c1ccccc1`, the outcome is reported as “inactive”. In the case of `CC(=O)N1C[C@H](O)C[C@H]1C(=O)O`, the outcome is reported as “inactive”. With `O=C(NCC(O)CO)c1c(I)c(C(=O)NCC(O)CO)c(I)c(N(CCO)C(=O)CO)c1I` (stereo not given) the outcome was “inactive”. In the case of `c1ccc2[nH]ccc2c1`, the outcome is reported as “inactive”. In the case of `CC(C)CCOC(=O)c1ccc(N(C)C)cc1`, the outcome is reported as “inactive”. For `CC1(C)S[C@@H]2[C@H](N=CN3CCCCCC3)C(=O)N2[C@H]1C(=O)O`, the outcome was “inactive”. In the case of `CC(C)CCCC(C)CCCC(C)CCCCC(C)CCCC(C)CCCC(C)C` (stereo not given), the outcome is reported as “inactive”. In the case of `Nc1ccc(S(=O)(=O)c2ccc(N)cc2)cc1`, the outcome is reported as “inactive”. For `C[N+](C)(C)CC[N+]1(C)Cc2c(Cl)c(Cl)c(Cl)c(Cl)c2C1`, the outcome was “inactive”. For `CC1(c2ccccc2)OC(C(=O)O)=CC1=O` (stereo not given), the outcome was “inactive”. For `Cc1cc(-n2nc3ccc(Cl)cc3n2)c(O)c(C(C)(C)C)c1`, the outcome was “inactive”. With `Cc1c(NC(=O)c2cccnc2)c(=O)n(-c2ccccc2)n1C` the outcome was “inactive”. In the case of `Cc1cccc(Nc2ccccc2C(=O)O)c1C`, the outcome is reported as “inactive”. In the case of `O=C(O)C(S)C(S)C(=O)O` (stereo not given), the outcome is reported as “inactive”. With `COc1nccnc1NS(=O)(=O)c1ccc(N)cc1` the outcome was “inactive”. In the case of `CC(C)NC[C@@H](O)COc1ccc(CC(N)=O)cc1`, the outcome is reported as “inactive”. With `O=C(c1ccccc1)C(O)c1ccccc1` (stereo not given) the outcome was “inactive”. In the case of `CC(C)c1cc2c(cc1S(=O)(=O)O)[C@@]1(C)CCC[C@@](C)(C(=O)O)[C@@H]1CC2`, the outcome is reported as “inactive”. In the case of `Cc1cccc(C)c1NC(=O)CC12CCCN1CCC2`, the outcome is reported as “inactive”. With `CC(CN(C)C)C(C)(O)Cc1ccc(Cl)cc1` (stereo not given) the outcome was “inactive”. In the case of `CC1(C)[C@@H](OC(=O)CCC(=O)O)CC[C@]2(C)[C@H]3C(=O)C=C4[C@@H]5C[C@@](C)(C(=O)O)CC[C@]5(C)CC[C@@]4(C)[C@]3(C)CC[C@@H]12`, the outcome is reported as “inactive”. With `Cc1c(N(C)C)c(=O)n(-c2ccccc2)n1C` the outcome was “inactive”. In the case of `NC(=O)[C@@H]1CSSCCC(=O)N[C@@H](CCCCN=C(N)N)C(=O)NCC(=O)N[C@@H](CC(=O)O)C(=O)N[C@@H](Cc2c[nH]c3ccccc23)C(=O)N2CCC[C@H]2C(=O)N1` ([Mpa][hArg]GDWPC-NH2; disulfide 1-7), the outcome is reported as “inactive”. In the case of `C=CCSCC1Nc2cc(Cl)c(S(N)(=O)=O)cc2S(=O)(=O)N1` (stereo not given), the outcome is reported as “inactive”. With `NC(=O)CCCCC1CCSS1` (stereo not given) the outcome was “inactive”. In the case of `NCc1ccc(S(N)(=O)=O)cc1`, the outcome is reported as “inactive”. In the case of `CCCCOC(=O)c1ccc(N)cc1`, the outcome is reported as “inactive”. With `COC(=O)N/N=C/c1c[n+]([O-])c2ccccc2[n+]1[O-]` the outcome was “inactive”. In the case of `NS(=O)(=O)c1cc2c(cc1C(F)(F)F)NCNS2(=O)=O`, the outcome is reported as “inactive”.
